Laboratory results reported in PubChem BioAssay AID720553 (National Center for Advancing Translational Sciences (NCATS), 2013).
The campaign covered roughly 340,000 compounds. About 3,300 (0.97%) were called active.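 Rule for the calls: active = maximum activity change below -70%; inconclusive = maximum activity change from -70% to -50%; inactive = maximum activity change above -50%.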 This excerpt belongs to a sample that is enriched for actives.

system: Potassium voltage-gated channel subfamily H member 2, brain isoform KCNH2 3.1 (human); assay: qHTS for Inhibitors of KCHN2 3.1: Mutant qHTS; conditions: U2OS KCNH2 3.1, thallium flux FluxOr; hits give low values
From the text: Many antipsychotic drugs that inhibit the neurotransmitter dopamine also bind to hERG1 channel which might help explain their antipsychotic activity but also produces cardiac side effects. The discovery of the novel KCNH2 3.1 isoform offers a potential new target for the development of antipsychotic drugs without cardiac side effects. This proposal will use a high throughput thallium flux assay developed for KCNH2 to screen compounds that modulate the activity of KCNH2 3.1. The wild type KCNH2 channel will also be screened in parallel to help define the selective modulators of this KCNH2 3.1 potassium channel. The resulting compounds will be validated in electrophysiology experiments. The availability of animal models will allow future testing in vivo for effects on memory and other aspects of animal physiology linked with psychosis. NIH Chemical Genomics Center [NCGC] NIH Molecular Libraries Probe Centers Network [MLPCN] MLPCN Grant: MH096539 Assay Submitter (PI): James Barrow, Johns Hopkins University, Lieber Institute for Brain Development
U2OS cells were resuspended in cell media containing 10% fetal calf serum (FCS) at a concentration of 2 million cells / mL. The solution was treated with the mutant (3.1) virus at 1.77 x 10^8 / mL and allowed to incubate at room temperature in the dark. After 4 hours of incubation, DMEM + 10% fetal bovine serum (FBS) was added to the cell solution. Three microliter was then dispensed into a 1536 tissue culture treated black assay plates which were incubated overnight at 37 C. Two microliter of loading buffer (HBSS + HEPES + Red40 dye quencher + FluxOr dye) was added and the assay plates were incubated for 45 min at room temperature in the dark. […] A stimulation buffer was added to the plate and the second kinetic read (2 min) was obtained. The rate constant was calculated from the kinetic reads and normalized to the positive and negative DMSO controls.
% is set by controls: 0 for no effect and ±100 for the full control effect.

Q: For `CCOC(=O)C1(CCc2ccccc2)CCN(Cc2ccco2)CC1`, which activity change is on record?
A: -96.9% (active)

Q: Which activity change does the source give for `CCOC(=O)C1(c2ccccc2)CCN(CC(O)c2ccc(NC(C)=O)cc2)CC1` (stereo not given) here?
A: -5.82% (inactive)

Q: How did the activity change turn out when `CC1(C)C(c2ccccc2)=NC(c2cccnc2)=[N+]1[O-]` was run?
A: 0.45% (inactive)

Q: With `CSc1ccc(C(=O)C2CCCN(Cc3ccn[nH]3)C2)cc1` (stereo not given) as the molecule, how does the activity change read?
A: -19% (inactive)

Q: Which activity change does the source give for `COC(=O)C1=C(c2ccc(F)cc2OCc2ccccc2)C[C@@H]2CC[C@H]1N2C(=O)NCc1ccc(OC)c(OC)c1` here?
A: -73.8% (active)

Q: For `OCC#CC[N+]1(CC#Cc2ccccc2)CCCC1`, which activity change is on record?
A: 13.7% (inactive)

Q: How did the activity change turn out when `Cn1c(O)c(C=Nc2ccc3c(c2)CCC3)c(=O)n(C)c1=O` was run?
A: -17.3% (inactive)

Q: `CC1CC=CCC12C(=O)NC(=S)NC2=O` (stereo not given) was tested. Which activity change did it give?
A: 10.6% (inactive)

Q: For `COP(=O)(OC)C(NC(=O)c1ccc(C)cc1)C(Cl)(Cl)Cl` (stereo not given), which activity change is on record?
A: 10.5% (inactive)

Q: `CC(=CCOc1ccc2ccc(=O)oc2c1)C1=CC(=O)C(C)(C)O1` was tested. Which activity change did it give?
A: 4.08% (inactive)

Q: How did the activity change turn out when `O=c1c2ccccc2nc(/C=C/c2ccc(F)cc2)n1-c1ccccc1O` was run?
A: -2.48% (inactive)

Q: With `CC(C)c1ccc(OCC(=O)N2CCCN(C)CC2)cc1` as the molecule, how does the activity change read?
A: 10.3% (inactive)

Q: Which activity change does the source give for `COc1cc(OC)cc(C2(C#N)CCN(C)CC2)c1` here?
A: 5.57% (inactive)

Q: `CC1C2Cn3c(nc4ccccc43)C1N(C)O2` (stereo not given) was tested. Which activity change did it give?
A: 20.5% (inactive)

Q: Which activity change does the source give for `CC(=O)NC(=O)NC(C)Cc1ccccc1` (stereo not given) here?
A: -18.9% (inactive)

Q: How did the activity change turn out when `COc1ccc2[nH]c3c(c2c1)CCN[C@H]3C` was run?
A: 2.31% (inactive)

Q: `CCOC(=O)C1(Cc2ccc(Cl)cc2)CCN(C(C)CCn2cccn2)CC1` (stereo not given) was tested. Which activity change did it give?
A: -115% (active)

Q: `NC(=O)Cn1cc(C(=O)c2ccccc2F)c2ccccc21` was tested. Which activity change did it give?
A: 3.8% (inactive)

Q: How did the activity change turn out when `COC(=O)C1=C(c2ccc(F)cc2OCc2ccccc2)C[C@@H]2CC[C@H]1N2C(=O)NCc1ccc2[nH]ccc2c1` was run?
A: 1.25% (inactive)

Q: Which activity change does the source give for `CSC1=NP(=S)(SC)N(C)c2nc3n(c21)CCC3` (stereo not given) here?
A: -5.66% (inactive)

Q: For `N#Cc1ccc(Cn2cc(C(=O)c3ccco3)c3ccccc32)cc1`, which activity change is on record?
A: -80.8% (active)

Q: For `c1ccc(CCNC2CCCCCC2)cc1`, which activity change is on record?
A: 12.5% (inactive)

Q: How did the activity change turn out when `CC(C)c1ccc(OCC(=O)N2CCN(C)CC2)c(Br)c1` was run?
A: -93.1% (active)

Q: `CC(Cc1ccccc1)NC=O` (stereo not given) was tested. Which activity change did it give?
A: 13.6% (inactive)

Q: For `CN(C)c1nc(N(C)C)nc(N(C#N)CCCl)n1`, which activity change is on record?
A: -8.4% (inactive)

Q: How did the activity change turn out when `COC(=O)C1=C(c2ccc(C(C)=O)cc2)C[C@@H]2CC[C@H]1N2C(=O)NCCNC(C)=O` was run?
A: 21.5% (inactive)

Q: With `c1ccc(C2NCc3ccccc3-n3cccc32)cc1` (stereo not given) as the molecule, how does the activity change read?
A: 12.2% (inactive)

Q: For `c1ccc(CCN2CCC3(CC2)OCCO3)cc1`, which activity change is on record?
A: -0.723% (inactive)

Q: For `CCN1c2nc3c(C)cccn3c(=O)c2CC2(C(=O)N(C)C(=O)N(C)C2=O)C1C` (stereo not given), which activity change is on record?
A: -4.08% (inactive)

Q: For `CN1CCN(C(=O)COc2ccc(C(C)(C)C)cc2Br)CC1`, which activity change is on record?
A: -2.07% (inactive)

Q: Which activity change does the source give for `CC1=CC(=Cc2sc3ccccc3[n+]2C)C=C(C)O1` here?
A: -4.47% (inactive)

Q: With `COC(=O)CN1C(=O)C2(C(C(=O)OC)=C(N)Oc3ccccc32)C2=C1CC(C)(C)CC2=O` (stereo not given) as the molecule, how does the activity change read?
A: -17.7% (inactive)

Q: How did the activity change turn out when `CNC(=O)O/N=C(\N)Cc1csc2ccc(Cl)cc12` was run?
A: 4.55% (inactive)

Q: With `COC(=O)C1=C(c2ccc(F)cc2OCc2ccccc2)C[C@@H]2CC[C@H]1N2C(=O)NCc1ccc(C(C)(C)C)cc1` as the molecule, how does the activity change read?
A: -19.4% (inactive)

Q: Which activity change does the source give for `Cc1cc(C)cc(NC(=S)NC2CC3CCCC(C2)N3Cc2cccs2)c1` (stereo not given) here?
A: -73.1% (active)

Q: `COc1ccc(C(=O)C2CCCN(Cc3ccc(C)s3)C2)cc1OC` (stereo not given) was tested. Which activity change did it give?
A: -13% (inactive)

Q: `COc1cccc(CN2CCCC(C(=O)c3ccccc3SC)C2)c1O` (stereo not given) was tested. Which activity change did it give?
A: -72.3% (active)

Q: With `CC(=C1C(=O)c2ccccc2C1=O)N1CCN(CCN=Cc2c(O)n(C)c(=O)n(C)c2=O)CC1` as the molecule, how does the activity change read?
A: 10.3% (inactive)

Q: With `CC(Cc1ccccc1)NCCC(c1ccccc1)c1ccccc1` (stereo not given) as the molecule, how does the activity change read?
A: -112% (active)

Q: How did the activity change turn out when `Cc1ncoc1C(=O)NCC1=C(c2cccc3ccccc23)C[C@@H]2CC[C@H]1N2Cc1ccco1` was run?
A: -7.12% (inactive)
